Hits are enriched below; roughly 14% of the tested compounds scored in any of these assays.
Pf growth 96h = inhibits malaria parasite growth, 96 h; P. falciparum luciferase reporter growth, 96 h; Potency, µM (titrated, usually from 28.7 µM), for the others: at the highest dose activity change, negative = inhibition, most hits filed as inhibitors; 320,000 compounds, 6.9% hits; also: potency is read from the fitted curve at half-maximal effect
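Delayed-death screen, second-generation endpoint: infected erythrocytes, 2% hematocrit, 0.05% parasitemia final; 96 hours at 37 C, 5% CO2; luciferase detection reagent; luminescence decrease equals reduced growth.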
Marburg entry inh = Marburg virus entry inhibition; Marburg virus pseudotyped entry inhibition, cell reporter; Potency, µM (doses to about 37.8 µM), for the others: at the top dose activity change, negative = inhibition, most hits filed as inhibitors; 300,000 compounds, 1.8% hits; AID 540276; calls by dose curve; tested in HEK293 cells; also: potency is read from the fitted curve at half-maximal effect
Lassa entry inh = blocks Lassa virus binding to or entry into cells; Lassa virus pseudotype entry inhibition, cell reporter; AID 540256; 300,000 compounds, 1.2% hits; Potency, µM (titrated, usually from 37.9 µM), without a hit: top-dose activity change, negative = inhibition, actives largely listed as inhibitors; calls by dose curve; tested in HEK293 cells; also: potency is read from the fitted curve at half-maximal effect; nearly all actives have a fitted effect of over 50% in size
HCMV inh = inhibitors of human cytomegalovirus. HFF cells, HCMV-luciferase reporter, 72 h; hits give low values. activity change, negative = inhibition, % at 57.5 µM. 410,000 compounds, 4.5% hits. AID 1259415; in the data active = activity change below about -60%; inconclusive = no clear call, values can overlap the other calls; inactive = above about -39%
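Inhibition of viral replication was scored as loss of reporter luminescence in HFFs infected with HCMV-luciferase (MOI 1 PFU/cell) for 72 h; compounds tested at 2 doses, normalized to buffer and Salinomycin controls.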
HCV inhibitor = HCV inhibition. Huh7.5.1 HCVcc-Cre infection, luciferase reporter, 44 h. Potency, µM (top dose mostly 41.8 µM), for the others: at the top dose activity change, negative = inhibition, most hits filed as inhibitors. 340,000 compounds, 3.4% hits; also: potency is read from the fitted curve at half-maximal effect
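Reporter virus HCVcc-Cre (~0.5 moi) infects cells exposed to compound; seeding density 1,000 cells/well with 4 h settling beforehand. Luminescence, 15 sec read, taken 44 h post-infection following a 15 min RT substrate incubation.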
Pf growth 48h = inhibits P. falciparum growth in the first generation, 48 h; AID 504832; P. falciparum luciferase growth in erythrocytes, 48 h; Potency, µM (highest dose often 28.7 µM), for the others: at the highest dose activity change, negative = inhibition, actives largely listed as inhibitors; 310,000 compounds, 5.9% hits; also: potency is read from the fitted curve at half-maximal effect
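In quantitative HTS format, infected erythrocytes bearing luciferase-reporter parasites were treated for a single generation at 37 C. Luminescence after adding detection reagent served as the growth measure.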
Numbers without * were called inactive; u = inconclusive; x = not tested or not shown; [ ] = remark or other dose. Unless noted, calls follow the shape of the dose curve; as a rule, active = well fitted inhibition curve with a large enough effect; inconclusive = small, poorly fitted or top-dose-only effect, or another doubt; inactive = no such curve, though single readings can be large or run the other way. % is scaled to controls: 0 for no effect and ±100 for the full control effect.

SMILES	Pf growth 96h	Marburg entry inh	Lassa entry inh	HCMV inh	HCV inhibitor	Pf growth 48h
COc1cc(C2C(C#N)=C(N)Oc3cc(N(C)C)ccc32)cc2c1OCO2 (stereo not drawn)	-9%	u	0.52µM*	-78*	16%	u
CC(C)CNC(=O)C1(C)CCCN1C(=O)c1ccc2c(c1)CCO2 (stereo not drawn)	x	x	x	-12	x	x
COc1cc(OCC(=O)NC(C)C)cc2c1C(=O)O[C@@H](C)CCCC(=O)CCCCC2	u	x	x	31	2%	-7%
Cc1cc2ccccc2n1-c1ccc(C(=O)N2CCC(C(=O)NCc3ccc(F)cc3)CC2)s1	x	x	u	-21	x	x
Cc1ccc(NC(=O)CSc2nc3nccnc3c(=O)n2CCc2c[nH]c3ccccc23)cc1C	x	x	3%[46.1 µM]	-33	x	x
CC1CCC(NCCc2ccc3c(c2)OCO3)CC1 (stereo not drawn)	2%	16µM*	8%	-13	u	-18%
N#Cc1ccccc1Sc1ccccc1C(=O)Nc1ccc2ccccc2c1	u	x	x	12	u	-17%
CC(C)CC(NC(=O)C1CCCN1C(=O)OC(C)(C)C)C(=O)NCC(N)=O (stereo not drawn)	u	13%	12%	-31	4%	7%
COc1ccc(C(O)c2cc(OC)ccc2OP(=O)(N(C)C)N(C)C)cc1 (stereo not drawn)	5.2µM*	4%	0%	-14	2%	10µM*
CCC(C)(C)NC(=O)C(c1ccc(F)cc1)N(Cc1ccccc1)C(=O)c1cnccn1 (stereo not drawn)	0%	-22%	9%[46.1 µM]	u	1.4µM*	u
O=C(O)c1ccccc1C(=O)Nc1ccc(-n2ccc(C(F)(F)F)n2)cc1	-2%	4%[46.1 µM]	13%[46.1 µM]	0	-1%	2%
O=C(C1=C[C@H](c2csc3ccccc23)C[C@H](OCCCCO)O1)N1CCN(Cc2ccc3c(c2)OCO3)CC1	1.5µM*	x	x	-14	u	2.3µM*
COC(=O)CCC(=O)OC1(C)C(=O)C=C2C=C(C3CC3)N(Cc3ccc(OC)cc3)C=C2C1=O (stereo not drawn)	u	9%[14.2 µM]	x	4	3.5µM*	u
CC(C(=O)Nc1ccc(Br)cc1C(=O)c1ccccc1)N1CCCCC1 (stereo not drawn)	u	u	6%	-18	u	u
Cn1cc(-c2cc3n(n2)CCC(=O)N3CCCC(=O)NCc2ccccc2Cl)c2ccccc21	x	x	u	-27	x	x
O=C1C(=O)c2ccccc2C(O)=C1c1cccc([N+](=O)[O-])c1	7.4µM*	5.6µM*	3.5µM*	-66*	-17%	u
COC(=O)C1(C)NC(c2ccc(O)cc2)C2C(=O)N(c3ccc(C)cc3)C(=O)C21 (stereo not drawn)	4.7µM*	-4%[46.1 µM]	7%[46.1 µM]	53	9%	30%
Cc1cc(N2CCN(C)CC2)nc2ccc(NC(=S)NC3CC3)cc12	u	x	x	u	-24%	u
CCc1ccc(NC(=O)Cn2c(=O)ccc3cc(S(=O)(=O)N4CCCC4)ccc32)cc1	x	x	4%[46.1 µM]	17	x	x
Cc1ccc(CN(C(=O)c2csnn2)C(C(=O)NC2CCCC2)c2ccc(C)o2)cc1 (stereo not drawn)	-16%	1%	-11%	-34	-18%	15µM*
CC(C)NC(=O)Nc1ccc2c(c1)C(=O)N([C@H](C)CO)C[C@H](C)[C@@H](CN(C)Cc1ccc3c(c1)OCO3)OCCCC[C@@H](C)O2	x	x	x	-2	x	x
O=C(CN1CCC(c2nc3ccccc3s2)CC1)N1CCCCC1	10%	x	x	-62*	u	35%
CC(NC(=O)c1ccccc1NC(=O)c1nsc2ccccc12)c1ccccc1 (stereo not drawn)	x	x	u	21	x	x
CCc1ccc2nc(N(CCN(CC)CC)C(=O)c3ccco3)sc2c1	x	x	-4%[46.1 µM]	-4	x	x
CCOC(=O)[C@]12C[C@]3(C)CCN(C(=O)N[C@@H]1c1ccccc1)[C@@H]32	x	34%[14.2 µM]	x	x	x	x
SMILES	Pf growth 96h	Marburg entry inh	Lassa entry inh	HCMV inh	HCV inhibitor	Pf growth 48h
COc1cccc(OCc2cc(C(=O)N3CCC(c4ccncc4)CC3)no2)c1	-26%	u	u	-89*	10µM*	6%
CCOc1ccc(NC(=S)N=Nc2c(O)[nH]c3ccccc23)cc1	1.7µM*	u	u	-11	13µM*	u
COc1ccc(S(=O)(=O)N(Cc2ccccc2)c2ccccc2C(=O)O)cc1	13µM*	u	13%	12	-3%	2%
CCOC(=O)c1c(NC(=O)c2ccc(S(=O)(=O)N3CCC(C)CC3)cc2)sc2c1CCN(CC)C2	x	x	-1%[46.1 µM]	-82*	x	x
O=C(NCc1ccc(Cl)cc1)C(=O)NCC(c1cccs1)S(=O)(=O)c1cccs1 (stereo not drawn)	x	x	u	0	x	x
CCOC(=O)N(C)c1c(CC)nc2c(OCc3ccc(Cl)cc3Cl)cccn12	x	x	x	19	x	x

Screening data (PubChem BioAssay)
